For 16 compounds, activity results are on record in PubChem BioAssay.

Assay [1] addresses Tumor necrosis factor receptor superfamily member 10B (Homo sapiens) (UniProt O14763). Briefly: viability loss of caspase-8 NB7 cells with TRAIL – with/without TRAIL, luminescence panel, confirmation (AID 651596). The following applies: NB7 neuroblastoma + caspase-8, TRAIL sensitization, NB7 Caspase-8, with TRAIL, mean of runs, at 10 µM, stronger effect = higher value.
Assay in assay [2]: as above
As to conditions: NB7 neuroblastoma + caspase-8, without TRAIL, NB7 Caspase-8, without TRAIL, mean of runs, at 10 µM.

Tumor necrosis factor receptor superfamily member 10B (Homo sapiens), sequence (O14763 whole entry, looked up): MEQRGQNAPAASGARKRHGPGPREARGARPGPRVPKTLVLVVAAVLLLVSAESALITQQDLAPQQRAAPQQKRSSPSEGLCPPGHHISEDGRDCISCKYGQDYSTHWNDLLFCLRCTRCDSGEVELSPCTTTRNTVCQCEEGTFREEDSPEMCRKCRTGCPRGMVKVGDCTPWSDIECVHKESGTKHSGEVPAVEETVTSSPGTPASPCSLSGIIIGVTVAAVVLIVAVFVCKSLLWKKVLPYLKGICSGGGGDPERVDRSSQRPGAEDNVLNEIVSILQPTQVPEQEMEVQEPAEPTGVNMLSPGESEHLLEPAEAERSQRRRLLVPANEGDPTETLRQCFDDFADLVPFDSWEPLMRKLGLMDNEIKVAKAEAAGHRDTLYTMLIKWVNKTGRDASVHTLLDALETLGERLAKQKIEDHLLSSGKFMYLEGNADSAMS

In the case of `Cc1nc2sc(-c3ccccc3)cc2c(=O)n1N`, the activity in assay [1] was determined as 59.7%; in assay [2], 44.8%.
With `Nc1nc(N)c2nc(-c3ccccc3)c(N)nc2n1`, the activity in assay [1] was 74.7%; in assay [2], 80.7%.
In the same order, the values of `Cc1cc(O)c(C(=O)/C=C/c2ccc(Cl)cc2)c(=O)o1` are 83.4% and 79.5%.
The like results for `COc1ccc(C(=O)O/N=C(\N)c2ccccc2Cl)cc1OC` were, in that order, 95.7% and 92.8%.
As for `Cc1nn(-c2ccccc2Cl)c(Cl)c1/C=N/Nc1cccc(C(=O)O)c1`, the activity in assay [1] is 68.9%; in assay [2], 62.9%.
As for `CCCCC[C@@H](C)N1C[C@H](COCc2ccccc2)Oc2cc(N3CC[C@H](N(C)C)C3)ccc2S1(=O)=O`, the activity in assay [1] was determined as 12%; in assay [2] it was 45.6%.
In the case of `O=C(Cn1ncc(Cl)c(Cl)c1=O)NC1CCCCC1`, the activity in assay [1] was 98%; in assay [2] it was 98.5%.
In the same order, the values of `CN(C)C=Nc1ccc2nc3c(cc2c1)[nH]c1ccccc13` are 76.7% and 76.3%.
The like results for `Cc1ccc(C(=O)Nc2ccc3c(c2)OCCO3)c(C)c1` were, in that order, 91.6% and 91.5%.
Consider `O=C(NOCc1ccccc1)c1ccc(Cl)cc1`, for which the figures for the activity in assay [1] and in assay [2] were 45.1% and 43.2%, respectively.
As to `Fc1ccc(-c2cnn3c(-c4cccs4)ccnc23)cc1`, the activity in assay [1] worked out at 61.2%; in assay [2] it was 59.4%.
The like results for `CCCc1cc(=O)[nH]c(SCC(=O)Nc2cc(S(=O)(=O)N3CCCCC3)ccc2C)n1` were, in that order, 3.67% and -4.17%.
As for `CC(=O)n1cc(N(C(=O)CCl)c2ccccc2)c2ccccc21`, the activity in assay [1] is 99.6%; in assay [2], 99.8%.
In the same order, the values of `COc1ccc(NC(=O)c2ccc(C)cc2)cc1` are 66.1% and 60.3%.
As for `COc1ccc(C(=O)c2no[n+]([O-])c2C(=O)c2ccc(OC)cc2)cc1`, the activity was found to be 98.3% in assay [1] and 99% in assay [2].
In the case of `COc1ccc(Cn2c(SCc3cc(C)ccc3C)nc3cc(OC)c(OC)cc3c2=N)cc1`, the activity in assay [1] is 94.9%; in assay [2], 97.8%.
